From PubChem BioAssay come the findings set out here.

Where “and” joins values, the source holds several entries; their conditions need not be identical. Equal entries are not always repeated. Calls of active or inactive are those of the source.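 How the source made its calls, unless noted: active means inhibition at or above 50% relative to wild type and mutant plate controls; inactive means inhibition below 50%.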

The nature of assay [1]: inhibitors of TNFa-induced NFkB p65 translocation, primary screen, imaging, HUVEC, MLSMR starter and 10KST1 sets (AID 438;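 active means inhibition above 20% together with a positive visual image hit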;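 further: compound added about 3h40 before a 20 min TNFalpha stimulation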;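 on inhibition: signal is the nuclear over cytoplasmic p65 intensity ratio per well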). The following applies: HUVEC TNFa-induced p65 nuclear translocation; cell count: measured here: nuclei count (cytotoxicity indicator), at 2.08 µM; inhibition: at 2 µM, stronger effect = higher value, 0% TNFa-plus-vehicle, 100% no-TNFa wells.
Assay [2] is described as follows: reduction of polyQ htt aggregates in cells – imaging, exon1htt(103Q)mCFP cells, high-content imaging, primary screen (AID 483;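 active means visual image review flags a hit and inhibition of aggregation exceeds 20%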;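 further: compound exposure lasted 3 days before fixation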;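 on nuclei count: percent of the per-plate median nuclei count of sample wells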). The following applies: exon1htt(103Q)mCFP cell line, aggregate imaging, at 2 µM; inhibition of aggregation: stronger effect = higher value; nuclei count: measured here: cell count, toxicity.
A short description of assay [3]: endothelial E-selectin expression blockers – imaging, HUVEC, immunofluorescence, MLSMR starter and 10KST1 sets, primary screen (AID 487;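 active means visually confirmed hit in the image check and inhibition above 20%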;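 on inhibition: signal is fraction of cell area covered by stained E-selectin grains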;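 on nuclei count: 100% = median nuclei count of all wells on the same plate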). The following applies: HUVEC TNFalpha-induced E-selectin immunofluorescence imaging, at 2 µM; inhibition: stronger effect = higher value; nuclei count: measured here: cell number, toxicity.
A short description of assay [4]: Primary imaging screen for DUSP6 inhibitors that restore phospho-Erk in transfected HeLa cells, chemical complementation (AID 609;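 active means compounds giving at least 50% inhibition in the cell-based MKP-3 phosphatase rescue imaging test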;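 on inhibition: phospho-Erk level distribution per well compared with pooled transfected vehicle control wells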). The following applies: HeLa MKP-3 transfected, phospho-Erk imaging KS statistic, at 10 µM, cells stimulated with TPA for 15 min.
The target in assay [5] is Dual specificity protein phosphatase 6 (Homo sapiens) (UniProt Q16828). Described as above. The following applies: HeLa MKP-3 transfected, phospho-Erk imaging KS statistic; at 10 µM; stronger effect = higher value; cells stimulated with TPA for 15 min.
Dual specificity protein phosphatase 6 (Homo sapiens), sequence (Q16828 whole entry, looked up): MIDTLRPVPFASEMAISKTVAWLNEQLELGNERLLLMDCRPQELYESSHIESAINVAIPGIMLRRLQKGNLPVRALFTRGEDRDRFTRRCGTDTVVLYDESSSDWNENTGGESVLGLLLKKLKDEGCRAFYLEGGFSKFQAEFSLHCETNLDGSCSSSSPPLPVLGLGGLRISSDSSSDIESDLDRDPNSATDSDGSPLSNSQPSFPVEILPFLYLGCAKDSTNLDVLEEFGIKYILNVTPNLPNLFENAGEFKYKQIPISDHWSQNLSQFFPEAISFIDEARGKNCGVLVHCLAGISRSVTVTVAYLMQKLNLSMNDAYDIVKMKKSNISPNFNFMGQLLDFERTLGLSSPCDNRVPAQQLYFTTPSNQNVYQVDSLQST
Assay [6] addresses Voltage-gated potassium channel subunit beta-2 (Rattus norvegicus) (UniProt P62483). Nature of the assay: inhibitors of rat Kvbeta2 reductase activity – biochemical, NADPH fluorescence, primary screen (AID 622;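 active means fluorescence slope higher than the sample average by over 3 SD, cut at about -0.22 in these data, passing the limit was not always enough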;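 further: slope of raw intensity against log time taken from 70 to 1610 s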). The following applies: recombinant KvBeta, 4-cyanobenzaldehyde reduction, at 10 µM, stronger effect = higher value.
The target is the same in assay [7]. Nature of the assay: enhancers of rat Kvbeta2 NADPH turnover – biochemical, NADPH fluorescence, primary screen (AID 623;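 active means NADPH fluorescence slope more negative than the mean of all samples by about 3 SD, 99.7% confidence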;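 further: fluorescence intensity change per second fitted from 20 to 320 s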). The following applies: Recombinant KvBeta, NADPH fluorescence decrease slope, 10 min; at 10 µM; stronger effect = lower value.
Assay [8] concerns the target Alpha-2C adrenergic receptor (Homo sapiens) (UniProt P18825). Nature of the assay: compounds altering alpha2C-coupled GIRK flux – cell-based, HEK293 alpha2C/GIRK1/2, thallium flux, primary screen (AID 624;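 active means fluorescence slope after compound addition differing from the mean of all screened samples at 99.7% confidence, in either direction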;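 further: slope of fluorescence ratio to pre-addition baseline per second over 15 to 24 s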). The following applies: thallium flux BTC fluorescence, at 10 µM, actives lie on both sides.
Assay [9] deals with Muscarinic acetylcholine receptor M4 (Homo sapiens) (UniProt P08173). Nature of the assay: M4-linked GIRK flux change, two-sided – cell-based, HEK293 M4/GIRK, thallium flux, BTC-AM, M4 allosteric agonist project, primary screen (AID 625;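 active means fluorescence slope after compound addition differing from the mean of all tested samples at 99.7% confidence, mostly higher but some lower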;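 further: thallium influx through GIRK channels coupled to M4 in HEK293 cells with BTC-AM dye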). The following applies: at 10 µM, actives lie on both sides.
Muscarinic acetylcholine receptor M4 (Homo sapiens), sequence (P08173 whole entry, looked up): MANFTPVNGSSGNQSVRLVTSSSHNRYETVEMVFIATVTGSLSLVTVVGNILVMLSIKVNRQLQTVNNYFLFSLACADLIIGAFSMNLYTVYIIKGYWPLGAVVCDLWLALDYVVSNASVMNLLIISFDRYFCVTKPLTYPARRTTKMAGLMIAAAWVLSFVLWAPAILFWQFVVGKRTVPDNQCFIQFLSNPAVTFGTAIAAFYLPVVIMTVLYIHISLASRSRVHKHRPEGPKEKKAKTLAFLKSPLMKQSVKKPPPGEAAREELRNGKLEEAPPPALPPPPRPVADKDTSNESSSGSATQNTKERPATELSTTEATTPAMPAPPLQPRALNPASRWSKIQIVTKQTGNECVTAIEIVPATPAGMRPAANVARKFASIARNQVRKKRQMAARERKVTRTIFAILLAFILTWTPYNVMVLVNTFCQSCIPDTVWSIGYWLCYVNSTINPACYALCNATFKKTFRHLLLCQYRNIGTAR
Assay [10] in a line: inhibitors of larval lipid processing in zebrafish, primary screen, whole organism, PED6 fluorescence, gall bladder and intestine (AID 686;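 active means a full or partial loss of lipid-probe fluorescence in the fish gall bladder, intestine or both, judged by eye; inactive means no fluorescence loss, or compound toxic to the fish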;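 further: larvae 5 to 7 days old with five fish per well; signal comes from phospholipase A2 cleavage of quenched PED6 carried via bile; overnight exposure to compound and PED6 before scoring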). The following applies: Zebrafish larvae PED6 lipid processing, fluorescence scoring; screened at 20 µM (by protocol).
Assay [11] in a line: loss of swimming-algae plug formation – whole organism, Chlamydomonas reinhardtii, WT vs cilia-less mutant, absorbance, 96-well, primary screen (AID 463189).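 Further: 0% = wild type cc124 cells in DMSO and 100% = ciliumless bld1 mutant cells.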 The following applies: Chlamydomonas reinhardtii gravitaxis, OD600 absorbance, 2 days; at 10 µM; stronger effect = higher value.
A short description of assay [12]: blockers of RIG-like receptor reporter activation – cell-based, Sendai virus stimulus, luciferase, 10K MLSCN set, TLR/RLR signaling modifier project, primary screen (AID 602276;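 active means inhibition at or above 50% at 10 µM; inactive means inhibition below 50%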;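 further: firefly luciferase from ISG56 promoter only with Renilla not read in this screen; 0% = Sendai virus plus DMSO and 100% = medium plus DMSO without virus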). The following applies: HEK293 RL24 IRF3 luciferase reporter, at 10 µM, stronger effect = higher value.
The nature of assay [13]: TLR3 IRF3 reporter activation blockers – cell-based, poly I:C stimulus, luciferase, 10K MLSCN set, primary screen (AID 602277;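 active means inhibition of the reporter signal at or above 50%; inactive means inhibition below 50%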). The following applies: HEK293-TLR3 RL24 IRF3 luciferase reporter, at 10 µM, stronger effect = higher value. (A reporter such as luciferase makes a cellular process visible.)
Where [14] appears, read: measured here: cell density z-score.
Where [15] appears, read: measured here: nuclear c-Myc green intensity z-score.
Setting [16] is: measured here: nuclear pErk red intensity z-score, stronger effect = higher value.

Voltage-gated potassium channel subunit beta-2 (Rattus norvegicus), sequence (P62483 whole entry, looked up): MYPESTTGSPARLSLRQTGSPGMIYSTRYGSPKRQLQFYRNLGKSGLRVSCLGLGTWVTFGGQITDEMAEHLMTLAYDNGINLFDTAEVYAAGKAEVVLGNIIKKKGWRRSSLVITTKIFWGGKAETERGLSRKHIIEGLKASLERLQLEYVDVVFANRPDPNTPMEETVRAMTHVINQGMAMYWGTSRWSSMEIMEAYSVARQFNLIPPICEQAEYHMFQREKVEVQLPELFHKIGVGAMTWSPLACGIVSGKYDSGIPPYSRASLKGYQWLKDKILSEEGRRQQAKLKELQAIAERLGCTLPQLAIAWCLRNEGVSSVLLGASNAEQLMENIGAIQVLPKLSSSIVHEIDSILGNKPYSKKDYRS
Alpha-2C adrenergic receptor (Homo sapiens), sequence (P18825 whole entry, looked up): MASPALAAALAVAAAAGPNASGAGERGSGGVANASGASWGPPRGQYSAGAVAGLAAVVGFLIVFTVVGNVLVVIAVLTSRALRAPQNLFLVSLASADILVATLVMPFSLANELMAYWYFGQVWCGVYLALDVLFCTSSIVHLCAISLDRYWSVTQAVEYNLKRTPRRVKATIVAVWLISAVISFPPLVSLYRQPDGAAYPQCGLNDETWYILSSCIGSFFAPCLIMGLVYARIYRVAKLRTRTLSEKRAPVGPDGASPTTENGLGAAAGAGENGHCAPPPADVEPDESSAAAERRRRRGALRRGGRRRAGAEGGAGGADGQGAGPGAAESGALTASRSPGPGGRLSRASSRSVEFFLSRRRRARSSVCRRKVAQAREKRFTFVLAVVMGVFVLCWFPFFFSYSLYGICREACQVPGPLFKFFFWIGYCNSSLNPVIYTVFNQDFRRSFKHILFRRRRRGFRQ

One may read the inhibition as the change of the read-out against control, counted positive when it falls. On to `N#CC1(c2ccccc2)CCC(=NO)CC1` (centres undefined), for which the cell count in [1] amounted to 685. The inhibition in assay [1] is -0.6% (inactive); in assay [3], 8.8% (inactive); in assay [5], -13.3% (inactive); in assay [11] it was -5.88% (inactive); in [12], 10.2% (inactive); in assay [13], 20.6% (inactive). In addition, the inhibition of aggregation in [2] was -8% (inactive). Besides, the nuclei count in assay [2] is 102%; in [3], 86.8%. Also, the z-score in assay [4] (setting [14]) was -0.0727; in [4] (setting [15]), 1.42; in [4] (setting [16]), -0.351. The fluorescence slope was -0.461 (inactive) in assay [6] and 0.00503 (inactive) in assay [9]. Moreover, the NADPH fluorescence slope in assay [7] is -4.5e-05 (inactive). For the same compound, the slope in assay [8] was 0.00512 (inactive). Further, the compound was classed as inactive in assay [10].
Regarding `CCOc1ccc(C2/C(=C(/O)c3ccc(OC)cc3)C(=O)C(=O)N2c2cc(C)on2)cc1OC` (centres undefined), the cell count in assay [1] turned out to be 314. Moreover, the inhibition is -5.2% (inactive) in assay [1]; -84.6% (inactive) in assay [3]; -5.26% (inactive) in assay [5]; -9.21% (inactive) in assay [11]; -8.23% (inactive) in assay [12]; -11.7% (inactive) in assay [13]. The inhibition of aggregation in assay [2] is 2.5% (inactive). For the same compound, the figures for the nuclei count in [2] and in [3] were 87.7% and 122%, respectively. Moreover, the z-score in assay [4] (setting [14]) was 0.762; in [4] (setting [15]) it was 0.679; in [4] (setting [16]), -1.01. Besides, the fluorescence slope in assay [6] was -0.434 (inactive). Besides, the NADPH fluorescence slope in assay [7] is -0.000115 (inactive). Moreover, in assay [8], the slope was 0.00335 (inactive).
On to `CCN(CC)CCN1C(=O)C(=O)/C(=C(/O)c2c(C)[nH]c(C(=O)OC)c2C)C1c1ccco1` (centres undefined), for which, in assay [1], the cell count worked out at 572. Besides, the inhibition in assay [1] was -11.8% (inactive); in assay [3], 26.1% (inactive); in assay [5] it was -11.9% (inactive); in assay [11], 4.53% (inactive); in assay [12] it was 4.22% (inactive); in assay [13], 6.98% (inactive). The inhibition of aggregation in assay [2] is -5.3% (inactive). In addition, the nuclei count in [2] stood at 105%; in assay [3], 120%. The z-score in assay [4] (setting [14]) is -1.72; in [4] (setting [15]) it was 1.35; in assay [4] (setting [16]), -0.00455. The figures for the fluorescence slope in assay [6] and in assay [9] were -0.473 (inactive) and 0.00487 (inactive), respectively. Further, in [7], the NADPH fluorescence slope was -1.4e-05 (inactive). For the same compound, the slope in assay [8] was 0.00421 (inactive). Also, the call in assay [10] was inactive.
As for `COc1cc(NS(=O)(=O)c2ccc(N)cc2)nc(OC)n1`, the cell count in assay [1] came to 482. Also, the inhibition in assay [1] is 1.1% (inactive); in assay [3], -59.5% (inactive); in assay [5], 5.79% (inactive); in assay [11] it was 20.1% (inactive); in [12] it was 24.9% (inactive); in assay [13], 51.9% (active). Besides, the inhibition of aggregation in [2] is -12.6% (inactive). For the same compound, the nuclei count was determined as 82% in assay [2] and 96.6% in assay [3]. Besides, the z-score in [4] (setting [14]) was 0.641; in [4] (setting [15]) it was 0.795; in [4] (setting [16]), -0.759. In addition, the fluorescence slope in [6] is -0.439 (inactive). In addition, the NADPH fluorescence slope in [7] was -7e-05 (inactive). The slope in assay [8] was 0.00564 (inactive).
Turning to `CCO/C([O-])=N/c1c[n+](N2CCOCC2)no1`, the cell count in assay [1] was found to be 669. The inhibition in [1] was 9.9% (inactive); in assay [3], -28.6% (inactive); in [5], 16.8% (inactive); in assay [11] it was 2.9% (inactive) and 18.7% (inactive); in assay [12] it was -10.8% (inactive); in assay [13], -12.7% (inactive). Also, in [2], the inhibition of aggregation is -18.2% (inactive). Further, the nuclei count was found to be 97.5% in assay [2] and 122% in assay [3]. Moreover, the z-score was -0.87 in assay [4] (setting [14]), -0.27 in [4] (setting [15]) and -1.04 in assay [4] (setting [16]). The fluorescence slope in assay [6] is -0.482 (inactive). In addition, the NADPH fluorescence slope in assay [7] was -6e-05 (inactive). In addition, in [8], the slope was 0.00537 (inactive).
